Most compounds without a hit are left out; they make up all but 12% or so of the library.
PLK1 PBD inh: qHTS for Inhibitors of PLK1-PDB (polo-like kinase 1 - polo-box domain): Primary Screen; Potency, µM, inactives show max response, negative = inhibition, most hits filed as inhibitors; Plk1 PBD binding of FITC phosphopeptide, fluorescence polarization; AID 720504, 2013; hit rate 2.8% among 360,000; Serine/threonine-protein kinase PLK1 (Homo sapiens), P53350; note: potency is the fitted concentration of half-maximal effect; series mostly up to about 57 µM; % is set by controls: 0 for no effect and ±100 for the full control effect; nearly all actives have a fitted effect of over 65% in size
PI5P4K alpha inh: qHTS for Inhibitors of phosphatidylinositol 5-phosphate 4-kinase (PI5P4K); hit rate 1.2% among 330,000; Phosphatidylinositol 5-phosphate 4-kinase type-2 alpha (Homo sapiens), P48426; max response, %; PI5P4Kalpha enzyme, ADP-Glo luminescence, 60 min; stronger effect = lower value; active = max response of -50% or lower; inconclusive = between -30% and -50%; inactive = -30% or higher; note: value at the top dose of about 77 µM; % is set by controls: 0 for no effect and ±100 for the full control effect
Target sequence (P48426 whole entry, looked up): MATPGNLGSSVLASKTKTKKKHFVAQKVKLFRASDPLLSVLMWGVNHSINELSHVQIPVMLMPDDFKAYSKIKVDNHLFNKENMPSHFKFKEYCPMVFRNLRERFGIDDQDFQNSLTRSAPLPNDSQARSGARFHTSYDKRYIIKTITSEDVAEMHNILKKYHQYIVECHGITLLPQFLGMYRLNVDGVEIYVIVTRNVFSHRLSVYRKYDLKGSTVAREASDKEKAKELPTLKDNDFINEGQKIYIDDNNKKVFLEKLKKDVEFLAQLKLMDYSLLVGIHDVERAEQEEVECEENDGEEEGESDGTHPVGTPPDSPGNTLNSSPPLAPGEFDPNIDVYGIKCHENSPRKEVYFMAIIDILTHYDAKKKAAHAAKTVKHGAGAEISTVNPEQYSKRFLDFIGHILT
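Quantitative HTS of the MLSMR library against PI5P4Kalpha with substrate. ATP added last at 5 microM final; room temperature, 60 minutes. Remaining ATP depleted, ADP converted and read as luminescence.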
HP1b chromo inh: HTS for Inhibitors of HP1-beta Chromodomain Interactions with Methylated Histone Tails; Chromobox protein homolog 1 (Homo sapiens), P83916; AlphaScreen HP1-beta / biotin-H3K9me3 peptide binding; Potency, µM (highest dose often 114 µM), for the others: at the highest dose activity change, negative = inhibition, usual class: inhibitors; hit rate 0.56% among 390,000; AID 540317, 2011; note: potency is the fitted concentration of half-maximal effect; nearly all actives have a fitted effect of over 70% in size
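Compound inhibition of the preformed complex between 50 nM HP1-beta and 50 nM biotinylated H3K9me3 peptide was read by AlphaScreen. Buffer was PBS pH 7.4 with 0.01% Tween-20. Incubations ran 30 min at room temperature, with 10 ug/mL donor/acceptor beads.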
BAZ2B block: qHTS Assay for Inhibitors of BAZ2B; AID 504333, 2011; Bromodomain adjacent to zinc finger domain protein 2B (Homo sapiens), Q9UIF8; hit rate 4.4% among 360,000; Potency, µM (highest dose often 114 µM), inactives show at the top dose activity change, negative = inhibition, usual class: inhibitors; AlphaScreen BAZ2B-H3K14Ac peptide displacement; note: potency is the fitted concentration of half-maximal effect; % is set by controls: 0 for no effect and ±100 for the full control effect; nearly all actives have a fitted effect of over 60% in size
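AlphaScreen displacement of biotin-H3(5-23)K14Ac peptide (50 nM final) from BAZ2B (50 nM final) in PBS pH 7.4, 0.01% Tween-20; complex preformed 30 min RT, then compounds (top 110 uM) 30 min RT, beads 20 min dark.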
G9a block: qHTS Assay for Inhibitors of Histone Lysine Methyltransferase G9a; Histone-lysine N-methyltransferase EHMT2 (Homo sapiens), Q96KQ7; G9a H3K9 monomethylation, AlphaScreen, 2 h; Potency, µM (series often up to 102 µM), without a hit: at the highest dose activity, negative = inhibition, usual class: inhibitors; hit rate 8.8% among 350,000; AID 504332, 2011; note: potency is the fitted concentration of half-maximal effect; % is set by controls: 0 for no effect and ±100 for the full control effect; nearly all actives have a fitted effect of over 75% in size
Target sequence (Q96KQ7 913-1193 limits assumed): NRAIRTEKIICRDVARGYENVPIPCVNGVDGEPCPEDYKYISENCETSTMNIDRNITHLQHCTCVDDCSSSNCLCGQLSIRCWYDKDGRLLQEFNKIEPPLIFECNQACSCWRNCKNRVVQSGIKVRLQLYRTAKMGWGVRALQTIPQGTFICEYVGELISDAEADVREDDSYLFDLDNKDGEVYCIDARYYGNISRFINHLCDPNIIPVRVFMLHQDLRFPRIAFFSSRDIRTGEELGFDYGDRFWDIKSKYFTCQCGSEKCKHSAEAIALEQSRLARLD
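AlphaScreen detection with an anti-monomethyl H3K9 antibody quantified product after a 2 h room-temperature reaction containing 500 nM biotinylated H3K9 peptide, 20 µM SAM and 20 nM enzyme, which had been preincubated 15 min with compound.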
JMJD2A Tudor inh: qHTS Assay for Inhibitors of JMJD2A-Tudor Domain; Lysine-specific demethylase 4A (Homo sapiens), O75164; AlphaScreen JMJD2A-Tudor / H3K4me3 peptide binding; Potency, µM (series often up to 114 µM), for the others: at the highest dose activity change, negative = inhibition, actives largely listed as inhibitors; hit rate 4.4% among 390,000; note: potency is the fitted concentration of half-maximal effect; % is set by controls: 0 for no effect and ±100 for the full control effect; nearly all actives have a fitted effect of over 50% in size
* hit, by the source's call; ? = inconclusive; . = no result shown; [ ] = dose if it differs, or a comment. Unless noted, calls come from the whole dose curve; as a rule, active = well fitted curve in the direction sought with a large enough effect; inconclusive = small, poorly fitted or top-dose-only effect, or another doubt; inactive = no such curve, though single readings can be large; an effect the other way counts as inactive or inconclusive.

SMILES	PLK1 PBD inh	PI5P4K alpha inh	HP1b chromo inh	BAZ2B block	G9a block	JMJD2A Tudor inh
Nn1c(SCC(=O)Nc2ccc3c(c2)OCCO3)nnc(CCC(=O)O)c1=O	3.36µM*	?	5.0%	-2.2%	3.0%	20µM*
CC(C)c1ccc(C2N3CC4(C)CN2CC(c2ccccc2)(C3)C4=O)cc1 (stereo unspecified)	.	.	14.2%	-4.1%	-37.0%[59 µM]	-18.9%
COc1ccc(CC(=O)Nc2ccc(S(=O)(=O)NCC3CCCO3)cc2)cc1 (stereo unspecified)	?	.	-6.7%	7.5%	10µM*	-13.1%
O=C(/C=C/c1ccc(F)cc1)c1cc(Br)ccc1O	-9.4%	4.9	42.9%	-2.6%	99.6%	22.6%
Cn1cccc1C(=O)N1CCC2(CCN(C(=O)Nc3cccc(C#N)c3)CC2)CC1	.	.	.	.	4.3%[12.7 µM]	.
CCCCCCCCCCCCN1[C@@H](CC(=O)O)c2cc(C(F)(F)F)ccc2S1(=O)=O	33.6µM*	?	43.3%	.	.	?
CCCOc1ccc(C(F)(F)F)cc1NC(=O)CCc1c(C)noc1C	-14.0%	2.2	33.5%	10.1%	-16.6%[12.7 µM]	9.8%
Cc1ccc(C2CC(c3cccs3)=NN2C(=O)CSc2nc(=O)n3cc(C)ccc3n2)cc1 (stereo unspecified)	-8.3%	1.4	16.8%	5.8%	-16.9%[0.501 µM]	-17.2%
CC(=O)OCCn1c(=O)c2cc3c(=O)n(CCOC(C)=O)c(=O)c3cc2c1=O	11.9µM*	-16.6	-6.7%	.	-8.5%[59 µM]	-9.2%[11.4 µM]
Cc1cc(N2CCCC2)ccc1/C=C1/C(=O)N(C)C(=S)N1C	9.2%	-2.2	?	1.58µM*	2.51µM*	?
COc1ccccc1Nc1ccc(S(=O)(=O)N2CCCCC2)cc1[N+](=O)[O-]	-8.7%	8.9	?	8.91µM*	?	10µM*
CC1(C(=O)CSc2n[nH]c(-c3ccccc3Cl)n2)CCC(=O)O1 (stereo unspecified)	.	.	.	?	10µM*	.
Cc1nn(CCO)c2ncc(C(=O)c3cc(F)ccc3O)cc12	2.2%	-8.3	13.5%	3.9%	50.1µM*	10.9%
CSc1cccc(NC(=S)N2CCC(N(C)C3CCCCC3)CC2)c1	0.4%	-6.7	4.5%	-20.1%	50.1µM*	-15.5%
CC(C)(C)N(Cc1ccccc1)C(=O)COC(=O)C1CCN(c2ccc(C(F)(F)F)cn2)CC1	-2.8%	-0.9	49.4%	6.0%	?	15.8%
O=[N+]([O-])c1cc(Br)cc(C=Nc2ccc3c(c2)OCO3)c1O	-21.4%	-51.1*	-13.0%	44.7µM*	44.7µM*	?
COc1nsnc1NS(=O)(=O)c1ccc(NC(=S)NC(=O)c2cccnc2)cc1	?	-18.0	?	?	.	11.2µM*
Cc1ccc(C(=O)N/C(=C/c2ccco2)C(=O)N2CCOCC2)cc1	5.2%	-6.4	18.8%	0.5%	?	4.9%
CCc1ccc2nc(SCC(=O)N3CC(=O)Nc4ccccc43)c(C#N)cc2c1	21.2µM*	-14.0	?	-5.7%	-6.3%[59 µM]	50.1µM*
COc1ccccc1OCc1ccc(C(=O)N2CCN(C(=O)c3ccco3)CC2)cc1	-10.8%	6.1	1.1%	2.8%	44.7µM*	-25.9%
O=C1CSC(=S)N1/N=C/c1cc(Br)c(O)c(Br)c1	78.6%	-105.5*	-36.3%[57 µM]	35.5µM*	39.8µM*	15.8µM*
COc1ccccc1NS(=O)(=O)c1cc(NC(=O)CC(C)(C)C)ccc1N1CCOCC1	-11.8%	-5.4	33.1%	-17.7%	-3.1%	-9.0%[11.4 µM]
CC(Sc1nnc(C(F)(F)F)n1C)C(=O)Nc1ccc(S(N)(=O)=O)cc1 (stereo unspecified)	29.9µM*	-1.8	9.5%	-15.6%	-1.7%	?
CCC(=O)N1CCc2cc(Br)cc(S(=O)(=O)CCC(=O)N(C)c3cccc(C)c3)c21	.	.	?	44.7µM*	-2.9%[12.7 µM]	50.1µM*
CCc1ccc(N(CC)C(=O)Cn2cnc3sc(C)c(S(=O)(=O)N4CCN(c5ncccn5)CC4)c3c2=O)cc1	.	.	33.4%	1.5%	-3.8%[59 µM]	-1.0%
SMILES	PLK1 PBD inh	PI5P4K alpha inh	HP1b chromo inh	BAZ2B block	G9a block	JMJD2A Tudor inh
Cc1cccc(N2CCN(C(c3ccccc3)c3nnc(-c4ccccc4Cl)o3)CC2)c1C (stereo unspecified)	.	.	23.1%	0.0%	-4.5%[59 µM]	7.5%
COc1cc(/C=C/[N+](=O)[O-])ccc1OCc1cccc(C(=O)O)c1	5.97µM*	-54.6*	7.4%	28.2µM*	14.1µM*	-30.8%
O=C(COc1ccc(F)cc1)Nc1ccccc1C(=O)OCc1cc(=O)n2ccsc2n1	.	.	56.4%	?	-23.0%[59 µM]	-24.5%
CC(C(=O)N1CCCCC1)N(C)CC(=O)Nc1ccc(Cl)cc1 (stereo unspecified)	11.9µM*	-22.3	4.2%	-11.7%	?	?
CC(=O)OCOC(=O)CN(CC(=O)OCOC(C)=O)c1ccccc1OCCOc1ccccc1N(CC(=O)OCOC(C)=O)CC(=O)OCOC(C)=O	.	.	.	.	2.2%[59 µM]	.
Cc1ccc(S(=O)(=O)c2cn(CC(=O)Nc3ccc4c(c3)OCO4)c3ccccc3c2=O)cc1C	.	.	-5.6%	-15.7%	?	-14.9%
c1ccc(-c2csc3ncnc(N4CCN(Cc5ccc6c(c5)OCO6)CC4)c23)cc1	-5.4%	-0.4	17.0%	?	10.8%[2.33 µM]	?
Cc1cccc(-n2c(Cc3ccccc3)nnc2SCc2ccc([N+](=O)[O-])cc2)c1	-12.8%	11.4	?	-36.5%	-16.3%[59 µM]	?
Cc1cccc(C)c1-n1nnnc1C1(Nc2ccccc2)CCCCC1	-4.2%	-0.1	35.1%	-5.0%	4.2%[59 µM]	-10.3%
CCCCN1C(=O)/C(=C/C=C2\SCCN2C)SC1=S	48.9%	3.7	28.2µM*	10µM*	12.6µM*	35.5µM*
O=C(O)c1cccc(N2C(=O)c3cccc4c(Cl)ccc(c34)C2=O)c1	-9.0%	7.0	28.0%	-24.9%	?	-21.7%
CCNc1nc(NCC)n2c(SCC(=O)Nc3ccc(C)c(C)c3)nnc2n1	-2.2%	-8.9	3.0%	50.1µM*	3.55µM*	-8.9%
COc1cc(Br)c(CC(=O)O)cc1OC	2.9%	0.6	8.1%	-25.5%	?	-29.7%

Assay outcomes deposited in PubChem by National Center for Advancing Translational Sciences (NCATS).
